PubChem BioAssay AID1159580 (chemical genetic matrix, 2015)
“And” between values parts separate entries of the source, which are not always exact repeats. Identical values can stand only once. Out of some 5,500 compounds screened, about 2,000 (36%) were called active. Roughly 18% stayed inconclusive and do not appear here. Cut-off read from the data, not from the text of the source: active = normalized growth mostly below about 0.91 (no sharp cut-off); inconclusive = no clear call, values can overlap the other calls; inactive = mostly above about 0.92. This is one part of the list.

Assay: chemical genetic growth profiling, strain panel (AID 1159580);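 note: tested at 20 µM; growth read once vehicle control cultures reached saturation at 30 °C; 1 = growth at the plate median or of vehicle wells; lower values mean less growth of the strain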
Settings: S. cerevisiae deletion strains, growth OD

Measured: normalized growth

O=C1CC2OCC=C3CN4CC[C@]56c7ccccc7N1C5[C@H]2[C@H]3CC46 (some centres not stated)
inactive: locus YAL013W, strain DEP1, active compounds read low 1 | locus YAL021C, strain ccr4, active compounds read low 1.03 | locus YAL026C, strain drs2, active compounds read low 1.03 | locus YAL030W, strain snc1, active compounds read low 1.01 | locus YBL061C, strain skt5, active compounds read low 1.01 | locus YBR009C, strain hhf1, active compounds read low 1.02 | locus YBR021W, strain FUR4, active compounds read low 1.01 | locus YBR023C, strain chs3, active compounds read low 1.03 | locus YBR171W, strain sec66, active compounds read low 1.03 | locus YBR229C, strain ROT2, active compounds read low 1 | locus YBR231C, strain swc5, active compounds read low 1.02 | locus YBR279W, strain paf1, active compounds read low 1.03 | locus YCL011C, strain gbp2, active compounds read low 1.03 | locus YCL016C, strain dcc1, active compounds read low 1.03 | locus YCL029C, strain bik1, active compounds read low 1 | locus YCL061C, strain MRC1, active compounds read low 1.02 | locus YCL069W, strain vba3, active compounds read low 1.02 | locus YCR088W, strain abp1, active compounds read low 1.03 | locus YDL005C, strain med2, active compounds read low 1.03 | locus YDL035C, strain GPR1, active compounds read low 1.01 | locus YDL040C, strain nat1, active compounds read low 1.03 | locus YDL074C, strain BRE1, active compounds read low 1.02 | locus YDL101C, strain DUN1, active compounds read low 1.01 | locus YDL134C, strain PPH21, active compounds read low 1.01 | locus YDL185W, strain tfp1, active compounds read low 0.983 | locus YDL192W, strain arf1, active compounds read low 1 | locus YDR001C, strain nth1, active compounds read low 1.03 | locus YDR069C, strain doa4, active compounds read low 1.02 | locus YDR101C, strain arx1, active compounds read low 0.992 | locus YDR137W, strain rgp1, active compounds read low 1.05 | locus YDR150W, strain NUM1, active compounds read low 1.01 | locus YDR159W, strain sac3, active compounds read low 1.01 | locus YDR162C, strain NBP2, active compounds read low 1.01 | locus YDR195W, strain ref2 1.1 | locus YDR297W, strain sur2, active compounds read low 1.02 | locus YDR318W, strain mcm21, active compounds read low 0.999 | locus YDR334W, strain swr1, active compounds read low 1.01 | locus YDR335W, strain msn5, active compounds read low 1.03 | locus YDR388W, active compounds read low 1 | locus YDR392W, strain spt3, active compounds read low 1.03 | locus YDR502C, strain sam2, active compounds read low 1 | locus YEL003W, strain gim4, active compounds read low 1.02 | locus YEL037C, strain rad23, active compounds read low 1.03 | locus YEL061C, strain CIN8 (second series), active compounds read low 1.02 | locus YEL061C, strain CIN8, active compounds read low 1.01 | locus YER015W, strain faa2, active compounds read low 1.03 | locus YER016W, strain bim1, active compounds read low 1.02 | locus YER110C, active compounds read low 0.996 | locus YER111C, strain swi4, active compounds read low 1 | locus YER155C, strain BEM2 (second series), active compounds read low 1.04 | locus YER155C, strain BEM2, active compounds read low 1.02 | locus YER167W, strain BCK2, active compounds read low 1.01 | locus YFR010W, strain ubp6, active compounds read low 1.02 | locus YGL078C, strain dbp3, active compounds read low 0.99 | locus YGL086W, strain mad1, active compounds read low 0.998 | locus YGL167C, strain pmr1, active compounds read low 1.02 | locus YGL173C, strain kem1, active compounds read low 1.02 | locus YGL227W, strain vid30, active compounds read low 1.03 | locus YGL240W, strain doc1, active compounds read low 1.01 | locus YGL248W, strain PDE1, active compounds read low 1.01 | locus YGL253W, strain hxk2, active compounds read low 1.01 | locus YGR078C, strain PAC10, active compounds read low 1.01 | locus YGR135W, strain pre9, active compounds read low 0.982 | locus YGR229C, strain SMI1, active compounds read low 1.03 | locus YGR252W, strain gcn5, active compounds read low 0.914 | locus YHR013C, strain ard1, active compounds read low 1.01 | locus YHR027C, strain rpn1, active compounds read low 1.03 | locus YHR030C, strain SLT2, active compounds read low 1 and 0.976 | locus YHR079C, strain IRE1 (second series), active compounds read low 0.997 | locus YHR079C, strain IRE1, active compounds read low 0.864 | locus YHR094C, strain hxt1, active compounds read low 0.995 | locus YHR129C, strain ARP1, active compounds read low 1.03 | locus YHR142W, strain chs7, active compounds read low 1.03 | locus YHR200W, strain rpn10, active compounds read low 1 | locus YIL066C, strain RNR3, active compounds read low 1.01 | locus YIL073C, strain SPO22, active compounds read low 1.02 | locus YIL125W, strain kgd1, active compounds read low 1 | locus YIR030C, strain dcg1, active compounds read low 1 | locus YJL092W, strain hpr5, active compounds read low 1.02 | locus YJL095W, strain BCK1 (second series), active compounds read low 1.03 | locus YJL095W, strain BCK1, active compounds read low 1 and 0.974 | locus YJL115W, strain asf1, active compounds read low 1 | locus YJL129C, strain trk1, active compounds read low 1.05 | locus YJL134W, strain LCB3, active compounds read low 1.01 | locus YJL154C, strain vps35, active compounds read low 1.01 | locus YJL164C, strain tpk1, active compounds read low 1.03 | locus YJL166W, strain qcr8, active compounds read low 1.02 | locus YJL168C, strain set2, active compounds read low 1 | locus YJL187C, strain SWE1 (second series), active compounds read low 1.01 | locus YJL187C, strain SWE1, active compounds read low 1.03 | locus YJR043C, strain POL32, active compounds read low 0.997 | locus YJR066W, strain TOR1, active compounds read low 0.961
